NTR1 ag – agonists of human neurotensin receptor NTR1; 330,000 tested, 0.17% active; NTR1-U2OS beta-arrestin-GFP spot imaging, agonist mode; activation, % at 20 µM; P30989; AID 493036;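 active = activation at or above 40% of the spot to cytoplasm intensity ratio, with at least 20 cells analyzed; inconclusive = wells under 20 cells, flagged as cytotoxic or low count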;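 also: 0% = DMSO without peptide and 100% = 100 nM NTR1 peptide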
Target sequence (P30989 whole entry, looked up): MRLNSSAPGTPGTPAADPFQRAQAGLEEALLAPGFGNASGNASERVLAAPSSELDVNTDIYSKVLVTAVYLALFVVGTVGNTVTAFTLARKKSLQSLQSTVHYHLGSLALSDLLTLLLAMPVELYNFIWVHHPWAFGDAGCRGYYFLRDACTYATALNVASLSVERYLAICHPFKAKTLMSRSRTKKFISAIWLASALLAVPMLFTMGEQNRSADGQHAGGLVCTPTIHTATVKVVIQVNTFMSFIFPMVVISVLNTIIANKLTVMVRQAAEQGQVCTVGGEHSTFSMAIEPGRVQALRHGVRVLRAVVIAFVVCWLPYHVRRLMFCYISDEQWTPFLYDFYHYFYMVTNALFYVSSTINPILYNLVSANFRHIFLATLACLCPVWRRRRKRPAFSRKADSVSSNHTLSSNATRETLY
ALR inh – blocks human ALR sulfhydryl oxidase activity; AID 485317; inhibition, % (concentration not given with the values); P55789; 290,000 tested, 3.8% active; purified ALR, DTT oxidation, H2O2 HRP-luminol luminescence;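 active = mean replicate inhibition above about 79%, with every replicate also reaching it, limit read from the data; inconclusive = only one of the two criteria met; inactive = mean below limit and not every replicate reaching it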
Cardio protect – myocardial damage modulation in H9c2 cells. H9c2 cardiomyocytes, H2O2 injury protection, ATPLite, 2 h. protection from H2O2 cell death, % at 20 µM. 360,000 tested, 0.63% active;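 active = compounds giving at least 50% protection of heart cells from peroxide-induced death in the single-dose screen, raw or plate-pattern-corrected value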;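 also: 0% = DMSO wells with peroxide and 100% = DMSO wells without peroxide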
UBC9 SUMO inh – SUMOylation inhibition; P63279; HTRF SUMOylation assay, SAE1/SAE2 + UBC9, in vitro; inhibition, % at 35 µM; 290,000 tested, 0.36% active; AID 2006; in the data active = inhibition above about 50%, passing the limit was not always enough; inconclusive = no clear call, values can overlap the other calls
Active calls of the source: *; ? = inconclusive; / = no result shown. Hits are enriched below; roughly 3.9% of the tested compounds scored in any of these assays.

SMILES	NTR1 ag	ALR inh	Cardio protect	UBC9 SUMO inh
CCN1CCN(C(=O)CCc2nnc3ccc(N4CCN(c5cccc(OC)c5)CC4)nn23)CC1	-1	99*	14	22
O=C(NNC(=O)c1ccccc1OCc1ccccc1Cl)c1csc(N2CCOCC2)n1	8	-2	52*	-43
CCCCn1c(N)c(N(CC(C)C)C(=O)CSc2ccc3c(c2)OCCO3)c(=O)[nH]c1=O	1	/	9	/
O=C(Cc1ccc(NC(=O)C2CCCN(C(=O)CCc3ccccc3)C2)cc1)Nc1cccc(C(=O)N2CCCCC2)c1 (stereo not given)	/	/	-7	/
c1ccc2c(c1)CCCN2c1nc2ccccc2n2cnnc12	23	-4	54*	11
CCn1c(SCC(=O)Nc2ccccc2OC)nc(O)cc1=O	0	98*	-4	23
O=C(NCC(c1cccs1)N1CCOCC1)c1ccc(OCc2ccccc2)cc1 (stereo not given)	-1	0	-2	/
O=C(Nc1ccc(N2CCOCC2)cc1)Nc1ccc2nsnc2c1	2	86*	1	9
O=C(CCNS(=O)(=O)c1cccs1)NC1CCN(Cc2ccccc2)CC1	0	-21	5	-4
Cc1cccn2c(=O)c(C=O)c(Cl)nc12	1	98*	0	18
Oc1ccc(/C=N/Nc2cccc3cccnc23)c(O)c1	13	84*	21	16
CSc1ccc(Cl)c(C(=O)NCCOc2cc(C(C)C)ccc2C)c1	5	-22	-10	4
N#Cc1cnn2cc(-c3ncc(C(F)(F)F)cc3Cl)cnc12	1	85*	59*	14
C(=N\Nc1ccccn1)/c1ccc(N2CCOCC2)cc1	-1	99*	-9	18
C=CCNC(=S)/C(=C(/[O-])c1ccc([N+](=O)[O-])cc1)[n+]1ccccc1	2	56	-5	10
COc1ccc(C2Nc3ccccc3NC3=C2C(=O)CC(C)(C)C3)cc1 (stereo not given)	-2	57	2	18
CCOC(=O)c1c(C)c[nH]c1C	2	0	5	-3
COc1ccc(NC(=O)CC2C(=O)Nc3ccccc3N2CC(=O)N2CCCC2)cc1 (stereo not given)	0	98*	-3	/
COc1cc(/C=N/NC(=O)CCOc2ccccc2C)cc(Br)c1O	2	97*	-7	-5
Cc1ccc(N=Cc2cc(Br)cc(Cl)c2O)cc1	1	-6	76*	29
Clc1cccc(CSc2ccc(-c3ccco3)nn2)c1	-1	98*	-5	27
CCOC(=O)c1[nH]c2ccc(OC)cc2c1NC(=O)OC	1	-3	2	24
CCOC(=O)C1=C(C)N=c2s/c(=C\c3ccncc3)c(=O)n2C1c1ccc2c(c1)OCO2 (stereo not given)	9	/	55*	-4
CC(NC(=O)COC(=O)c1cc(Cl)ccc1O)C1CC2CCC1C2 (stereo not given)	4	/	-23	/
Fc1ccc(-c2nc3c4ccccc4ccn3c2CC2CCCCC2)cc1	/	/	-9	/
SMILES	NTR1 ag	ALR inh	Cardio protect	UBC9 SUMO inh
COc1ccc(-c2cc(NC=O)c3ncc(-c4ccc(C(C)=O)cc4)n3c2)cn1	/	/	64*	/
Cn1cc([N+](=O)[O-])c(C(=O)NCc2cc3ccccc3[nH]2)n1	1	1	-3	8
COc1ccc2[nH]c(=O)c(CN(Cc3nnnn3Cc3ccccc3)CC3CCCO3)cc2c1 (stereo not given)	0	-8	67*	29
Cc1cnc(=O)[nH]c1SCC(=O)Nc1nccs1	1	97*	4	/
S=c1[nH]nc(-c2ccccc2Cl)n1/N=C/C=C/c1ccco1	2	/	4	51
Cc1cc(NS(=O)(=O)c2ccc(NC(=O)CSc3nc4ncc(Br)cc4[nH]3)cc2)nc(C)n1	1	99*	1	29
Cc1oc(-c2cccc(Cl)c2)nc1CS(=O)(=O)CC(=O)NCc1ccco1	0	-12	-5	4
COc1cccc(-c2nc(CS(=O)(=O)CC(=O)NCCc3cc(OC)ccc3OC)c(C)o2)c1	2	99*	-2	15
Cc1ccc(-c2csc(NC(=O)CN3CCC(C(N)=O)CC3)n2)cc1	0	-7	3	-5
O=C(COC(=O)c1cc(Cl)ccc1[N+](=O)[O-])NC1CC1	-1	-14	-2	/
O=C(c1ccc(F)cc1)N1CCCC(N2CCN(Cc3ccc4c(c3)OCO4)CC2)C1 (stereo not given)	1	-5	4	-2
